Reference: the supplement of paper PMC11732987, “Enantioselective OTUD7B fragment discovery through chemoproteomics screening and high-throughput optimisation” (Communications Chemistry, 2025)

Legend:
Experiment in all cases: log2 ratio of Biotin-Ahx-Ub-VS probe labelling (fragment/DMSO); higher = less target engagement (more negative = stronger competition), active = hit call of the paper (q ≤ 0.05, log2 ratio ≤ -1)
Settings in all cases: compound concentration: 200 uM; treatment time: 3 h
USP19 = target: T1, USP19 (UniProt O94966)
T1 sequence (whole entry): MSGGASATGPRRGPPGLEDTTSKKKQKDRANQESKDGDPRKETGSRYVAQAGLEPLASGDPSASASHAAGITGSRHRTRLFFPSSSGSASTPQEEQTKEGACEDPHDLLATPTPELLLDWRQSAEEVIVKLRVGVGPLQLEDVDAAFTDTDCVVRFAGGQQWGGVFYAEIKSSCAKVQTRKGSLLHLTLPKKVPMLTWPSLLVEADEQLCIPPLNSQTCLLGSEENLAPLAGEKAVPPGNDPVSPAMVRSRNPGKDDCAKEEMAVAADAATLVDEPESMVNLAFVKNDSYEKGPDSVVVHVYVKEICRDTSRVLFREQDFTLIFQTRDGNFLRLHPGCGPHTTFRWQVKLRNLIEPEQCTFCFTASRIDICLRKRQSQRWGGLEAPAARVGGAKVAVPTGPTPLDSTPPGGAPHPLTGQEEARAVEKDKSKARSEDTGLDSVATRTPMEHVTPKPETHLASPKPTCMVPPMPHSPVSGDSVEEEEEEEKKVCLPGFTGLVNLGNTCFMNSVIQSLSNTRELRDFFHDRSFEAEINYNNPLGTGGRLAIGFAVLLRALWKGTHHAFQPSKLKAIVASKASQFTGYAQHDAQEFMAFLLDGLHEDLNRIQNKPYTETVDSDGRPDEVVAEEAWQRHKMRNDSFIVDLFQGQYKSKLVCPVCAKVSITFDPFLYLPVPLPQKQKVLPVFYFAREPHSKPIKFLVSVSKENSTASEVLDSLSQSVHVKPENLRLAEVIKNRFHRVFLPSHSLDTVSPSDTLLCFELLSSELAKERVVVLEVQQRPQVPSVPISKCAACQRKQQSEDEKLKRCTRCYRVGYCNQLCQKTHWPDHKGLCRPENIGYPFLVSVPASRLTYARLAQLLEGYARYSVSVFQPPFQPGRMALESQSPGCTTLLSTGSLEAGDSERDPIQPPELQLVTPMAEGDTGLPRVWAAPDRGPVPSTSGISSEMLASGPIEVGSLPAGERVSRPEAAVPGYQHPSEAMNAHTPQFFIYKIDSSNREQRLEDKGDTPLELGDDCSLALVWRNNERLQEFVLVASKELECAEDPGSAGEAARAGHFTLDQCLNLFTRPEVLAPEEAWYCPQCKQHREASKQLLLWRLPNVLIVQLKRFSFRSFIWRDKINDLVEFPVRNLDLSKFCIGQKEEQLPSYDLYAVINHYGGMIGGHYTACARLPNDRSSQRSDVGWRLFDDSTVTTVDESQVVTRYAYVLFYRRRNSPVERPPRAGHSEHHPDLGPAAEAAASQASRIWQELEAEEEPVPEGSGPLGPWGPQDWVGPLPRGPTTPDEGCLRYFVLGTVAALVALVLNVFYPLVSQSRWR
Outline: (§1)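 Labelled DUBs from HEK293T lysate were NeutrAvidin-enriched, digested with LysC and trypsin, and run by diaPASEF LC-MS/MS. Before that, each 495 µg sample in Tris/CHAPS/IGEPAL buffer with protease inhibitors was treated in triplicate with fragment at 200 µM or vehicle for 3 h, then with Biotin-Ahx-Ub-VS at 0.5 µM final for 1 h. Values are average log2 ratios of fragment over vehicle by unpaired t-test, based on global-median-normalised Spectronaut label-free quantities from proteins with ≥2 unique peptides.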

USP24 = USP24 (UniProt Q9UPU5)
USP24, sequence (Q9UPU5 whole entry): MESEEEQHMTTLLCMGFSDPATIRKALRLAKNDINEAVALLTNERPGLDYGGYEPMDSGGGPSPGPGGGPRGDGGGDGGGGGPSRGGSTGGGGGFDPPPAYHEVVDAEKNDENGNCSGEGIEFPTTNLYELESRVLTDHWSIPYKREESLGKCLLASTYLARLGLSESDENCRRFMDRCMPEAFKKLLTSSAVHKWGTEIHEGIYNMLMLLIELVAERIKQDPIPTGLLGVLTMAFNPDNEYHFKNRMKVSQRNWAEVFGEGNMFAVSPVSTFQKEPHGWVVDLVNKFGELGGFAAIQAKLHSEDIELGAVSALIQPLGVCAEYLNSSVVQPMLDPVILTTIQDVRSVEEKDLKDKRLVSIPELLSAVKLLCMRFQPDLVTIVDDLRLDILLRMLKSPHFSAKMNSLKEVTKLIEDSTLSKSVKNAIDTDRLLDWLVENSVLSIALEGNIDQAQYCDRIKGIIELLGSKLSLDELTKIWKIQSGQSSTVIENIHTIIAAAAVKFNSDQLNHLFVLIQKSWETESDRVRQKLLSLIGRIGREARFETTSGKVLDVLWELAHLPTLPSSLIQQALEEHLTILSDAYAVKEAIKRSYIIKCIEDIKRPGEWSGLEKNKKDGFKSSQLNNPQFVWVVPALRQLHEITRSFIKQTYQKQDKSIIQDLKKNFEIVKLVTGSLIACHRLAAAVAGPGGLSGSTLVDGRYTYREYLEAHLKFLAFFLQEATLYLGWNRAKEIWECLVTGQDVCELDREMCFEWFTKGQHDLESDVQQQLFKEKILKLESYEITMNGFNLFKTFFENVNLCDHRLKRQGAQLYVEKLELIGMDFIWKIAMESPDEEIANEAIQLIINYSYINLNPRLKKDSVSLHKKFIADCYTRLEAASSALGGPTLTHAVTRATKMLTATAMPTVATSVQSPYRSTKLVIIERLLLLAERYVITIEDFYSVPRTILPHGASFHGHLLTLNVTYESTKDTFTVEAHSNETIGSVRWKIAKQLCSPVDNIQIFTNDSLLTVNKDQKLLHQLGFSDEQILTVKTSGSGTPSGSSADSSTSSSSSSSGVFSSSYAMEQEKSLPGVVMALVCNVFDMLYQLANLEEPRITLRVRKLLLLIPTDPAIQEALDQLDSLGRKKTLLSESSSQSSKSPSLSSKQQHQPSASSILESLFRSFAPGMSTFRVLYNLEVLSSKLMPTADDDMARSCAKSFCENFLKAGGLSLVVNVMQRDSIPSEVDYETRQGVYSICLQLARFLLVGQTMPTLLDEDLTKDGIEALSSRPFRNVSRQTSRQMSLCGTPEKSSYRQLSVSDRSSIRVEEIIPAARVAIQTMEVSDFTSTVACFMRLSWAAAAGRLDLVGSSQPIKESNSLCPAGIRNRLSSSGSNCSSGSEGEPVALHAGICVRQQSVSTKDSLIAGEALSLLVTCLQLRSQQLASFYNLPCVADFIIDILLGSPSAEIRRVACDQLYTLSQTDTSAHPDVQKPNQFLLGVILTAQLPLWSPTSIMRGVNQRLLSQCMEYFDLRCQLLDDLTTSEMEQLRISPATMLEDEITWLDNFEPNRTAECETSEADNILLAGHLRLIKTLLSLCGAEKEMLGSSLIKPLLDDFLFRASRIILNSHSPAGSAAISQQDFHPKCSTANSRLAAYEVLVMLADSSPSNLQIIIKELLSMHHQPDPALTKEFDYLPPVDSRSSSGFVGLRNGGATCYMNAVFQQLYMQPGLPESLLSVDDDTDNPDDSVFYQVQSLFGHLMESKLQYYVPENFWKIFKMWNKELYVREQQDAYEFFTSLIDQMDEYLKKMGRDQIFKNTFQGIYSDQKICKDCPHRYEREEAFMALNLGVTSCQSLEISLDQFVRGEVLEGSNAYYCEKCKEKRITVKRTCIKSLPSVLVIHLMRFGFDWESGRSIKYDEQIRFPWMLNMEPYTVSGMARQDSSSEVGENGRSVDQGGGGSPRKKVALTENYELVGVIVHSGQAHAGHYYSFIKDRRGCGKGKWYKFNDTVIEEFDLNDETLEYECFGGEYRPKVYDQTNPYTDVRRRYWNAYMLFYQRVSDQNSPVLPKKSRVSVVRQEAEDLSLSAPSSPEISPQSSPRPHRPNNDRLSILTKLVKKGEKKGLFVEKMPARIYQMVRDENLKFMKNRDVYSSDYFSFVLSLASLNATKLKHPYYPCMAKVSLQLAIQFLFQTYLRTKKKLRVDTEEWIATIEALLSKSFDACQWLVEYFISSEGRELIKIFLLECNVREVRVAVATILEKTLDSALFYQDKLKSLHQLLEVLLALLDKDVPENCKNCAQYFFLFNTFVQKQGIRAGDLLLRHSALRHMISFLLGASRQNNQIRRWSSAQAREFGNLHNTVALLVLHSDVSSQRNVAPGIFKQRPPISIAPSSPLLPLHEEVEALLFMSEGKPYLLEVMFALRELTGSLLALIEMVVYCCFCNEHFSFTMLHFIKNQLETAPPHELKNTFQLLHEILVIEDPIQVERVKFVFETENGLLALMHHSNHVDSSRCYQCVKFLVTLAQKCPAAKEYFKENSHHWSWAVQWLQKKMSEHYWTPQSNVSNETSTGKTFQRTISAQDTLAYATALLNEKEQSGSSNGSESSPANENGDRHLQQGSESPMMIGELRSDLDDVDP
Outline: as §1

USP25 = target: T2, USP25 (UniProt Q9UHP3)
T2 sequence (whole entry): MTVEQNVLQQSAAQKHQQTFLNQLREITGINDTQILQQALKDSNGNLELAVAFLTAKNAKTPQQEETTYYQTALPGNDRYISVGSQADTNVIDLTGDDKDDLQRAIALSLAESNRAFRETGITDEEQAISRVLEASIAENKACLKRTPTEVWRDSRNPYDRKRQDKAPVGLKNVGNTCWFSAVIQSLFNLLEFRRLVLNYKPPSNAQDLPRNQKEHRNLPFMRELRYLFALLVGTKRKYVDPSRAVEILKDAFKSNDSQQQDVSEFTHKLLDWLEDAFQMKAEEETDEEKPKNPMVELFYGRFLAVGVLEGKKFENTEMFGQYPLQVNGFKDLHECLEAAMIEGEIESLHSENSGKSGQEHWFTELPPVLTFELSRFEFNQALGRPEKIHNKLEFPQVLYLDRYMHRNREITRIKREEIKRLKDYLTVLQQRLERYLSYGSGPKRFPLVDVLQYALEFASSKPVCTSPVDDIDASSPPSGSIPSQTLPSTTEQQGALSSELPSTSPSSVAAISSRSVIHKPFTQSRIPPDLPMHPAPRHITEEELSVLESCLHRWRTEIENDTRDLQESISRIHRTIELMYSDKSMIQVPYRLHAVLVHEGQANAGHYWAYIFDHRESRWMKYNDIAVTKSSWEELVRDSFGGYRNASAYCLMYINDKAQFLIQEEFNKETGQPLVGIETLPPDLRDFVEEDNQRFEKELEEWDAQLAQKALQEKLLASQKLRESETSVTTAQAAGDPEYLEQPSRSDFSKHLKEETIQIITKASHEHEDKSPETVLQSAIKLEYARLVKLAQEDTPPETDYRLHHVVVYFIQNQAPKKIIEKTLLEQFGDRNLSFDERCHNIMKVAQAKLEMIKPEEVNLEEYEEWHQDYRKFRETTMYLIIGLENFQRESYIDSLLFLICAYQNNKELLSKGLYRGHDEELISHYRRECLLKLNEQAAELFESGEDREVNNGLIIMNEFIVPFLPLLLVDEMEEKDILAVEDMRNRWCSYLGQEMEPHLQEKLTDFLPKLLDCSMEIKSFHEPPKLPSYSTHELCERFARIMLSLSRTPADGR
Outline: as §1

USP28 = target: T3, USP28 (UniProt Q96RU2)
T3 sequence (whole entry): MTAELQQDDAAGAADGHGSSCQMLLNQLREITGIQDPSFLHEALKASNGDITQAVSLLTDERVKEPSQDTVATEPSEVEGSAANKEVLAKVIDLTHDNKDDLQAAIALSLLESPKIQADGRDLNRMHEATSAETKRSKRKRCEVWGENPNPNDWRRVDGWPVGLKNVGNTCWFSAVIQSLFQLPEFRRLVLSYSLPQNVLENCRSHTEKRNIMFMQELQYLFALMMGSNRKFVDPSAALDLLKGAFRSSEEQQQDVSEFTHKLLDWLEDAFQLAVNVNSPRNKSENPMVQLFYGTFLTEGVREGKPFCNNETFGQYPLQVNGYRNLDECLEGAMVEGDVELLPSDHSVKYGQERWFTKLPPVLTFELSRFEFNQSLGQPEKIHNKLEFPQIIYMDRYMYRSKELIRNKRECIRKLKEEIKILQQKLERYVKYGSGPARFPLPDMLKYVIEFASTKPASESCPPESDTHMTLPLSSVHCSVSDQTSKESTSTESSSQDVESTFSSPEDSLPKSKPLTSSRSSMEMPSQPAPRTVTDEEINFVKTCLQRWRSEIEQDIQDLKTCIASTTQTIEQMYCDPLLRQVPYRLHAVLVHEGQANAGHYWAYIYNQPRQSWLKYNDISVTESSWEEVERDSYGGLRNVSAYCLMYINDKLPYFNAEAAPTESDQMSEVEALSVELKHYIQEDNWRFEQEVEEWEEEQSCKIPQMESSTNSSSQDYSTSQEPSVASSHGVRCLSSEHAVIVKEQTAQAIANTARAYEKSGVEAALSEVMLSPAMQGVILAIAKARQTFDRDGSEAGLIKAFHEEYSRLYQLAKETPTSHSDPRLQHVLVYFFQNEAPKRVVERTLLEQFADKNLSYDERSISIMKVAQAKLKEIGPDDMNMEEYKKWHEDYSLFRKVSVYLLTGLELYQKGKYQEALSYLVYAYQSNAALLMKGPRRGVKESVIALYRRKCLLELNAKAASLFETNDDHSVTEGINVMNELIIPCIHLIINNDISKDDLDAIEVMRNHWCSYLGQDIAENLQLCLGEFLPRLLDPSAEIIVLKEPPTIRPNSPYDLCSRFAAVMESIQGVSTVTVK
Outline: as §1

Measured: log2 ratio of Biotin-Ahx-Ub-VS probe labelling

CC(O)CC1CCN(C(=O)CCl)CC1 (centres undefined)
inactive: USP19 -0.322 | USP24 -0.234 | USP25 -0.398 | USP28 -0.223
